Experimental data: PubChem BioAssay (NCI)
Compounds without any hit were thinned out: in the full panel of roughly 83,000, 20% have a hit.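 Step 1: grow cells in 96-well plates. Step 2: add test compound at a single concentration. Step 3: incubate 48 h. Step 4: record percent growth.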 Values without a mark were called inactive. The source made the active and inactive calls. Rule for the calls: active = growth percent below 10; inactive = the rest.

The compounds below were run on MDA-MB-231 breast (assay: NCI-60 one-dose screen, 48 h (100 = growth as untreated, 0 = no growth, -100 = all killed)). Conditions: 10 µM unless noted.
`Fc1ccc(-c2nnc(-c3c(-c4ccc(F)cc4)nc4ncccn34)o2)cc1` gave a growth of 122%. `S=c1[nH]nc2sc3ccccc3n12` was tested, and the growth was 96.7%. In the case of `Clc1ccc2nc(Cl)c3ccccc3c2c1`, the growth is reported as 74.9%. Compound `CCOC(Cc1c(N)[nH]c(=S)[nH]c1=O)OCC` has a growth of 111%. With `COc1ccc(-c2nnc(COc3ccc(NC(=O)Nc4cc(C(F)(F)F)cc(C(F)(F)F)c4)cc3F)o2)cc1` the growth was -22.6% (active). Compound `Clc1cccc(Cc2cn3cc(-c4ccccc4)nc3s2)c1` has a growth of 52.2%. With `ClC1=C(Cl)C(Cl)=C(Cl)C1=C/C=C/c1ccccc1` the growth was -17.2% (active). Work on `O=[N+]([O-])c1cnc(Sc2ccncn2)c([N+](=O)[O-])c1` yielded a growth of 91.1%. With `O=C(N1CCC(CN=c2cc3n(-c4ccc(Cl)cc4)c4ccccc4nc-3cc2Nc2ccc(Cl)cc2)CC1)N1CC1` the growth was -56.9% (active). Work on `COc1cc(/C=C2\CCC/C(=C\c3ccc(OCC4CO4)c(OC)c3)C2=O)ccc1OCC1CO1` (configuration not stated) yielded a growth of 13.1%. For `COc1ccc(-n2nnc(C(=O)O)c2-c2cc(OC)c(OC)c(OC)c2)cc1`, the growth was 122%. Compound `Nc1nc(N)c([N+](=O)[O-])c(=O)[nH]1` has a growth of 115%. Compound `Oc1[nH]c2ccccc2c1/C=c1/ccc2c(c1)N=C(c1cc(F)cc(F)c1)N=2` has a growth of 53.8%. In the case of `O=c1ccn(C2CCCO2)c(=O)[nH]1` (configuration not stated), the growth is reported as 107%. With `COc1ccc2nc3cc(Cl)ccc3c(Nc3cc(C(C)C)c(O)cc3C)c2c1` the growth was 37.7%. With `COc1ccc(-c2cnnn2-c2cc(OC)c3c(c2)OCO3)cc1` the growth was 4.19% (active). For `CC1=CC(=O)C(C(C)=Nc2ccccc2Cl)C(=O)O1` (configuration not stated), the growth was 105%. `O=[P@@]1(c2ccccc2)O[C@H](COCc2ccccc2)[C@@H](OCc2ccccc2)[C@H](OCc2ccccc2)[C@H]1NCc1ccccc1` showed a growth of 13.6%. Work on `COc1ccc(-c2noc(N)c2-c2cc(OC)c3c(c2)OCO3)cc1` yielded a growth of 47.6%. For `CN(C)c1nc(-c2ccco2)n2nc(-c3ccco3)cc2n1`, the growth was 74.2%. `COc1cccc(C2C(C#N)=C(N)Oc3cc(OC)ccc32)c1` (configuration not stated) was tested, and the growth was -15.4% (active). `c1cnc2ccc3ncccc3c2c1` showed a growth of 114%. `O=C(c1ccccc1)c1ccco1` was tested, and the growth was 93.6%. Work on `CCOC(=O)C1=NN(c2ccc(Cl)cc2)C2C3N(c4ccc(Cl)cc4)N=C(C(=O)OCC)N3c3ccccc3N12` (configuration not stated) yielded a growth of 103%. Work on `Cc1cc(NC(=O)c2ccc(N)cc2)ccc1N=Nc1ccc2c(O)c(N=Nc3ccc(Cl)c(S(=O)(=O)O)c3)c(S(=O)(=O)O)cc2c1` yielded a growth of 109%. Compound `O=C(Nc1cccc(C(F)(F)F)c1)Nc1ccc(OCc2nnc(-c3ccc(Cl)cc3)o2)c(F)c1` has a growth of 58.8%. For `CCN1C(=O)c2ccc3c4c(ccc(c24)C1=O)C(=O)N(CCCNCc1ccccc1OC)C3=O`, the growth was 2.92% (active). For `C=C1c2c(C)nn(-c3ccc(C#CCOC4OC(CO)C(O)C(O)C4O)cc3)c2N(C)C23C[C@H]1C1(C)c4c(C)nn(-c5ccc(C#CCOC6OC(CO)C(O)C(O)C6O)cc5)c4N(C)C(C)(C[C@H]12)C3` (some centres not stated), the growth was 5.4% (active). In the case of `O=C(Nc1ccc(OCc2nnc(-c3ccccc3)o2)c(F)c1)Nc1ccc(Cl)c(C(F)(F)F)c1`, the growth is reported as 29.3%. For `O=C(/C=C/c1ccccc1Cl)c1ccc(O)cc1`, the growth was 89%. `O=C(Nc1ccncc1)C(=O)c1cn(S(=O)(=O)c2cccc(F)c2)c2ccccc12` showed a growth of 67.4%. For `COc1cc(/C=C/C(=O)c2ccc(F)cc2)ccc1OCCCCCOc1cc2c(cc1OC)C(=O)N1CCCC1C=N2` (configuration not stated), the growth was -33% (active). `O=C(/C=C/c1ccc(O)c(O)c1)N1CCN(c2ccc(Cl)cc2)CC1` was tested, and the growth was 59.2%. `O=C(OCCBr)c1ccc(Cl)c([N+](=O)[O-])c1` gave a growth of 92%. With `COc1ccc2c(c1)/C(=C\c1c[nH]c3ccc(F)cc13)C(=O)N2` the growth was 106%. For `Cc1cc(C(=O)O)c(C)cc1C(=O)O`, the growth was 114%. Compound `O=C1/C(=N/O)CCc2ccccc21` has a growth of 79.7%.

The compounds below were run on RXF 393 renal in the same assay as above. Conditions: 10 µM unless noted.
Compound `Fc1ccc(-c2nnc(-c3c(-c4ccc(F)cc4)nc4ncccn34)o2)cc1` has a growth of 97.8%. `S=c1[nH]nc2sc3ccccc3n12` gave a growth of 116%. In the case of `Clc1ccc2nc(Cl)c3ccccc3c2c1`, the growth is reported as 59.6%. With `CCOC(Cc1c(N)[nH]c(=S)[nH]c1=O)OCC` the growth was 108%. In the case of `COc1ccc(-c2nnc(COc3ccc(NC(=O)Nc4cc(C(F)(F)F)cc(C(F)(F)F)c4)cc3F)o2)cc1`, the growth is reported as 16.3%. With `Clc1cccc(Cc2cn3cc(-c4ccccc4)nc3s2)c1` the growth was 94%. `O=[N+]([O-])c1cnc(Sc2ccncn2)c([N+](=O)[O-])c1` was tested, and the growth was 94.3%. With `O=C(N1CCC(CN=c2cc3n(-c4ccc(Cl)cc4)c4ccccc4nc-3cc2Nc2ccc(Cl)cc2)CC1)N1CC1` the growth was -93.3% (active). In the case of `COc1cc(/C=C2\CCC/C(=C\c3ccc(OCC4CO4)c(OC)c3)C2=O)ccc1OCC1CO1` (configuration not stated), the growth is reported as 4.7% (active). `COc1ccc(-n2nnc(C(=O)O)c2-c2cc(OC)c(OC)c(OC)c2)cc1` showed a growth of 105%. `Nc1nc(N)c([N+](=O)[O-])c(=O)[nH]1` was tested, and the growth was 114%. `Oc1[nH]c2ccccc2c1/C=c1/ccc2c(c1)N=C(c1cc(F)cc(F)c1)N=2` was tested, and the growth was 78.5%. `O=c1ccn(C2CCCO2)c(=O)[nH]1` (configuration not stated) showed a growth of 111%. For `COc1ccc(-c2cnnn2-c2cc(OC)c3c(c2)OCO3)cc1`, the growth was 10%. Compound `O=[P@@]1(c2ccccc2)O[C@H](COCc2ccccc2)[C@@H](OCc2ccccc2)[C@H](OCc2ccccc2)[C@H]1NCc1ccccc1` has a growth of 28.7%. In the case of `COc1ccc(-c2noc(N)c2-c2cc(OC)c3c(c2)OCO3)cc1`, the growth is reported as 32.4%. For `CN(C)c1nc(-c2ccco2)n2nc(-c3ccco3)cc2n1`, the growth was 106%. Compound `COc1cccc(C2C(C#N)=C(N)Oc3cc(OC)ccc32)c1` (configuration not stated) has a growth of 26.9%. `O=C(c1ccccc1)c1ccco1` showed a growth of 131%. `CCOC(=O)C1=NN(c2ccc(Cl)cc2)C2C3N(c4ccc(Cl)cc4)N=C(C(=O)OCC)N3c3ccccc3N12` (configuration not stated) showed a growth of 106%. `Cc1cc(NC(=O)c2ccc(N)cc2)ccc1N=Nc1ccc2c(O)c(N=Nc3ccc(Cl)c(S(=O)(=O)O)c3)c(S(=O)(=O)O)cc2c1` gave a growth of 68.6%. In the case of `O=C(Nc1cccc(C(F)(F)F)c1)Nc1ccc(OCc2nnc(-c3ccc(Cl)cc3)o2)c(F)c1`, the growth is reported as 58.2%. `C=C1c2c(C)nn(-c3ccc(C#CCOC4OC(CO)C(O)C(O)C4O)cc3)c2N(C)C23C[C@H]1C1(C)c4c(C)nn(-c5ccc(C#CCOC6OC(CO)C(O)C(O)C6O)cc5)c4N(C)C(C)(C[C@H]12)C3` (some centres not stated) was tested, and the growth was 37.5%. `O=C(Nc1ccc(OCc2nnc(-c3ccccc3)o2)c(F)c1)Nc1ccc(Cl)c(C(F)(F)F)c1` gave a growth of 45.9%. For `O=C(Nc1ccncc1)C(=O)c1cn(S(=O)(=O)c2cccc(F)c2)c2ccccc12`, the growth was 59.9%. With `O=C(/C=C/c1ccc(O)c(O)c1)N1CCN(c2ccc(Cl)cc2)CC1` the growth was 58%. For `O=C(OCCBr)c1ccc(Cl)c([N+](=O)[O-])c1`, the growth was 132%. Compound `COc1ccc2c(c1)/C(=C\c1c[nH]c3ccc(F)cc13)C(=O)N2` has a growth of 95.4%. `Cc1cc(C(=O)O)c(C)cc1C(=O)O` gave a growth of 116%. For `O=C1/C(=N/O)CCc2ccccc21`, the growth was 96.7%.
